GSTO1 inh = GSTO1 inhibition, counter-screen for RBBP9 inhibitors; inhibition, % at 5.96 µM; P78417; recombinant GSTO1, activity-based probe fluorescence polarization; hit rate 1.1% among 300,000;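 active = inhibition above the campaign mean inhibition plus 3 SD, cut at about 35% in these data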
LYPLA2 counter = blocks human lysophospholipase 2, a PME1 counter-screen. O95372. recombinant LYPLA2, FP-Rh probe fluorescence polarization. inhibition, % at 5.9 µM. hit rate 0.38% among 320,000;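 active = inhibition above the screen-wide mean plus 3 SD, limit set per campaign, cut at about 26% in these data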
Target sequence (O95372 whole entry, looked up): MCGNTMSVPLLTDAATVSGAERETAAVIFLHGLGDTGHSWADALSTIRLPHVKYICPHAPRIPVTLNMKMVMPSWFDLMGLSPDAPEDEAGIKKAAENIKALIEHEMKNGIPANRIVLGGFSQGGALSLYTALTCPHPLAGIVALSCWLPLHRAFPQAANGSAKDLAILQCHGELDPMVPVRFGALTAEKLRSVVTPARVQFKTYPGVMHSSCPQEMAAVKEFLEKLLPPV
LYPLA1 inh = blocks human lysophospholipase 1, a PME1 counter-screen; O75608; recombinant LYPLA1, FP-Rh probe fluorescence polarization; inhibition, % at 5.9 µM; hit rate 0.16% among 320,000; AID 2174;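 active = inhibition above the mean of all tested compounds plus 3 SD, set per campaign, cut at about 14% in these data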;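 note: inhibitors block serine hydrolase probe labeling of LYPLA1 so polarization falls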
Target sequence (O75608 whole entry, looked up): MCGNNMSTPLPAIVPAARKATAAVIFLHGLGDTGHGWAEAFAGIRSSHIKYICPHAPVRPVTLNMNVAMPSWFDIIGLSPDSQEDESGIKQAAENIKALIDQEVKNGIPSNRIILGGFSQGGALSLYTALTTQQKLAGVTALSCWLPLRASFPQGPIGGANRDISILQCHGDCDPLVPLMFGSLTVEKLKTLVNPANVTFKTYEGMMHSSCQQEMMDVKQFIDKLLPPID
PAD4 inh = PAD4 (human) enzyme inhibition. inhibition, % at 6.36 µM. recombinant PAD4, RCA probe fluorescence polarization. AID 485272. hit rate 0.41% among 330,000;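 active = percent inhibition above a cutoff equal to the mean of all tested compounds plus 3 SD, cut at about 15% in these data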
EBNA-1 inhibitor = blocks EBNA-1 binding to DNA; EBNA-1 DNA binding, fluorescence polarization; inhibition, % at 14.8 µM; hit rate 0.34% among 300,000; AID 1950; in the data active = inhibition above about 28%
ZTA DNA inh = ZTA (EBV) inhibition in EBNA-1 counter-screen; P03206; ZTA-DNA binding, fluorescence polarization; inhibition, % at 11 µM; hit rate 0.15% among 320,000; in the data active = inhibition above about 33%
Zta DNA confirm = EBV ZTA DNA binding inhibition, confirmation. shares compounds with ZTA DNA inh. Zta-ZRE DNA binding, fluorescence polarization. inhibition, % at 11.1 µM. hit rate 30% among 320. AID 2361;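 active = mean inhibition across triplicate runs above the hit threshold derived for the original primary screen, cut at about 33% in these data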
EBNA-1 counter = EBNA-1 DNA binding inhibition, counter-screen for ZTA; 320 tested, under 10 active; fluorescence polarization; inhibition, % at 14.8 µM; shares compounds with ZTA DNA inh; call rule not given here
PAD4 FP conf = confirmation of human PAD4 inhibitors; shares compounds with PAD4 inh; recombinant PAD4, RCA probe fluorescence polarization; inhibition, % at 6.36 µM; hit rate 28% among 1,200;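 active = mean inhibition across replicates above the hit cutoff set by the earlier primary screen, cut at about 15% in these data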;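 note: inhibitors block active-site labeling by the probe so polarization falls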
Numbers stand for hits. Hits are enriched below; roughly 1.7% of the tested compounds scored in any of these assays.

How did CC1=NN(c2ccccc2)C(=O)C1/C=C1\C(=O)NC(=O)N(c2cc(C)cc(C)c2)C1=O (stereo not given) do in these assays?
GSTO1 inh: 36.1; LYPLA2 counter: inactive; LYPLA1 inh: inactive; PAD4 inh: 25.6; EBNA-1 inhibitor: inactive; ZTA DNA inh: inactive; PAD4 FP conf: inactive

How did CC(C)c1onc(C(=O)N2CCC3(CC2)OCCO3)c1[N+](=O)[O-] do in these assays?
GSTO1 inh: inactive; LYPLA2 counter: inactive; LYPLA1 inh: inactive; PAD4 inh: inactive; EBNA-1 inhibitor: inactive; ZTA DNA inh: inactive

What do the screens show for `CC[C@]12CC[C@H](O)CC1=CCC1C2CC[C@]2(C)C(=O)CCC12` (stereo not given in full)?
PAD4 inh: inactive

How did Cc1cc(/C=C2\C(=O)NC(=O)N(c3ccccc3F)C2=O)c(C)n1-c1cc(C(=O)O)cc(C(=O)O)c1 do in these assays?
GSTO1 inh: inactive; LYPLA2 counter: inactive; LYPLA1 inh: inactive; PAD4 inh: inactive; EBNA-1 inhibitor: inactive; ZTA DNA inh: 33.0; Zta DNA confirm: 60.4; EBNA-1 counter: inactive

Results for Cc1cccc(N2C(=O)NC(=O)/C(=C\c3ccc4c(c3)CCCN4Cc3ccccc3)C2=O)c1 ?
GSTO1 inh: inactive; LYPLA2 counter: inactive; LYPLA1 inh: inactive; PAD4 inh: inactive; EBNA-1 inhibitor: inactive; ZTA DNA inh: inactive

How did CCN(CC)c1ccc(N=Cc2c(O)n(-c3ccc(OC)cc3)c(=O)[nH]c2=O)cc1 do in these assays?
GSTO1 inh: inactive; LYPLA2 counter: inactive; LYPLA1 inh: inactive; PAD4 inh: inactive; EBNA-1 inhibitor: inactive; ZTA DNA inh: 36.4; Zta DNA confirm: inactive; EBNA-1 counter: inactive

Results for CN(C)C(=O)Oc1cccc2c(OC(=O)N(C)C)cccc12 ?
GSTO1 inh: inactive; LYPLA2 counter: inactive; LYPLA1 inh: inactive; PAD4 inh: 23.7; EBNA-1 inhibitor: inactive; ZTA DNA inh: inactive; PAD4 FP conf: inactive

Results for CCCCn1c(O)c(C(C)=NCCCn2ccnc2)c(=O)[nH]c1=O ?
GSTO1 inh: inactive; LYPLA2 counter: inactive; LYPLA1 inh: inactive; PAD4 inh: 27.4; EBNA-1 inhibitor: inactive; ZTA DNA inh: inactive; PAD4 FP conf: 15.7

What do the screens show for `c1ccc2c3c([nH]c2c1)C1(CCNCC1)NCC3`?
GSTO1 inh: inactive; LYPLA2 counter: inactive; LYPLA1 inh: inactive; PAD4 inh: inactive; EBNA-1 inhibitor: inactive; ZTA DNA inh: inactive

How did Cc1[nH]n(-c2ccccc2)c(=O)c1C(c1ccc([N+](=O)[O-])cc1)c1c(C)[nH]n(-c2ccccc2)c1=O do in these assays?
GSTO1 inh: 59.2; LYPLA2 counter: inactive; LYPLA1 inh: inactive; PAD4 inh: 65.5; EBNA-1 inhibitor: inactive; ZTA DNA inh: inactive; PAD4 FP conf: inactive

Results for N#CC1(c2ccccc2)CCN(C2CC(=O)N(c3ccc(F)cc3)C2=O)CC1 (stereo not given) ?
GSTO1 inh: inactive; LYPLA2 counter: inactive; LYPLA1 inh: inactive; PAD4 inh: 17.6; EBNA-1 inhibitor: inactive; ZTA DNA inh: inactive; PAD4 FP conf: inactive

What do the screens show for `O=C1CC(c2ccccc2)CN1` (stereo not given)?
GSTO1 inh: inactive; LYPLA2 counter: inactive; LYPLA1 inh: inactive; PAD4 inh: inactive; EBNA-1 inhibitor: inactive; ZTA DNA inh: inactive

How did CCN(CC)C(=O)c1ccc(NC(=O)C2=C(C)OCCS2)cc1 do in these assays?
GSTO1 inh: inactive; LYPLA2 counter: inactive; LYPLA1 inh: inactive; PAD4 inh: inactive; EBNA-1 inhibitor: inactive; ZTA DNA inh: inactive

What do the screens show for `C=CCn1c(O)c(C=Nc2ccc(N(CC)CC)cc2)c(=O)[nH]c1=O`?
GSTO1 inh: inactive; LYPLA2 counter: inactive; LYPLA1 inh: inactive; PAD4 inh: 28.2; EBNA-1 inhibitor: inactive; ZTA DNA inh: 45.1; Zta DNA confirm: inactive; EBNA-1 counter: inactive; PAD4 FP conf: inactive

What do the screens show for `O=[N+]([O-])c1cccnc1N1CCCNCC1`?
GSTO1 inh: inactive; LYPLA2 counter: inactive; LYPLA1 inh: inactive; PAD4 inh: inactive; EBNA-1 inhibitor: inactive; ZTA DNA inh: inactive

Results for CC(=O)Nc1ccccc1OC(=O)N(C)C ?
GSTO1 inh: inactive; LYPLA2 counter: inactive; LYPLA1 inh: inactive; PAD4 inh: inactive; EBNA-1 inhibitor: inactive; ZTA DNA inh: inactive

Results for COc1cccc(C2(O)CCSCC2CN(C)C)c1 (stereo not given) ?
GSTO1 inh: inactive; LYPLA2 counter: inactive; LYPLA1 inh: inactive; PAD4 inh: inactive; EBNA-1 inhibitor: inactive; ZTA DNA inh: inactive

Results for COc1ccc(CCn2c(O)c(C=Nc3ccc(NC(C)=O)cc3)c(=O)[nH]c2=O)cc1OC ?
GSTO1 inh: inactive; LYPLA2 counter: inactive; LYPLA1 inh: inactive; PAD4 inh: inactive; EBNA-1 inhibitor: inactive; ZTA DNA inh: 60.0; Zta DNA confirm: 47.5; EBNA-1 counter: 38.2

How did O=c1[nH]c(=S)n(-c2ccccc2F)c(O)c1C=Nc1ccc(N2CCOCC2)cc1 do in these assays?
GSTO1 inh: 43.1; LYPLA2 counter: inactive; LYPLA1 inh: inactive; PAD4 inh: 17.4; EBNA-1 inhibitor: inactive; ZTA DNA inh: 44.6; PAD4 FP conf: inactive

How did CN1CCc2nc3sc(C#N)c(N)c3c(-c3cccs3)c2C1 do in these assays?
GSTO1 inh: inactive; LYPLA2 counter: inactive; LYPLA1 inh: inactive; PAD4 inh: inactive; EBNA-1 inhibitor: inactive; ZTA DNA inh: inactive

Results for Cc1ccc(-c2nc3ccc(C)cn3c2CC(=O)N(C)C)cc1 ?
GSTO1 inh: inactive; LYPLA2 counter: inactive; LYPLA1 inh: inactive; PAD4 inh: 16.9; EBNA-1 inhibitor: inactive; ZTA DNA inh: inactive; PAD4 FP conf: inactive

Results for COC(=O)C1=C(c2ccccc2OCc2ccccc2)C[C@@H]2CC[C@H]1N2C(=O)NCCc1ccc(F)cc1 ?
LYPLA2 counter: inactive; LYPLA1 inh: inactive; PAD4 inh: inactive; ZTA DNA inh: inactive

Compound activity (PubChem)
